According to PubChem BioAssay:
The source made the active and inactive calls.

Columns and labels:
[1] = system: Plasmodium falciparum Sir2 (PF13_0152, Sir2A); test: pfSir2 binders on small-molecule microarrays, primary screen, biochemical, small-molecule microarray, 635 nm fluorescence (AID 1098); conditions: small-molecule microarray binding, fluorescence 635 nm; higher = more signal;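 further: score merges spot fluorescence intensity with its signal-to-noise ratio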
[2] = small-molecule microarray binders of probe aDKK1, primary screen, biochemical, biotinylated probe, 635/667 nm fluorescence (AID 1099); conditions: higher = more signal;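 further: score merges 667nm spot fluorescence with signal to noise across triplicate slides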
[3] = small-molecule microarray binders of probe aCHRDL2, primary screen, biochemical, biotinylated probe, 635/667 nm fluorescence (AID 1100); conditions: higher = more signal
[4] = splicing luciferase reporter signal modulators, primary screen, spliceosome inhibition project, cell-based, HEK293, splice +/- reporter (AID 1101); conditions: luminescence, 24 h, higher = more signal, called active from +8 up or from −8 down;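 further: HEK293 cells carrying a splicing-competent luciferase reporter gene; test concentration not given here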
[5] = biological target: Fibroblast growth factor 10 (Homo sapiens) (UniProt O15520); test: FGF10 binders on small-molecule microarrays, primary screen, biochemical, small-molecule microarray, 635 nm fluorescence (AID 1102); conditions: FGF10 binding, fluorescence 635 nm, higher = more signal
[6] = system: glycogen synthase kinase-3 (GSK3A per assay name; protocol says GSK3B); test: GSK3 binders on small-molecule microarrays, primary screen, biochemical, small-molecule microarray, 635 nm fluorescence, GSK3A (AID 1103); conditions: small-molecule microarray binding, fluorescence 635 nm; higher = more signal; further: the record names both GSK3A and GSK3B
[7] = biological target: Epidermal growth factor receptor (Homo sapiens) (UniProt P00533); test: EGFR binders on small-molecule microarrays, primary screen, biochemical, small-molecule microarray, 635 nm fluorescence (AID 1104); conditions: EGFR binding, higher = more signal;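 further: score merges 667 nm emission intensity with spot signal to noise over triplicate slides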
[8] = biological target: Follistatin-related protein 3 (Homo sapiens) (UniProt O95633); test: FSTL3 binders on small-molecule microarrays, primary screen, biochemical, small-molecule microarray, 635 nm fluorescence (AID 1105); conditions: FSTL3 binding, higher = more signal;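 further: score merges emission near 667 nm and signal to noise per printed spot across three slides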
[9] = biological target: Dickkopf-related protein 1 (Homo sapiens) (UniProt O94907); test: DKK1 binders on small-molecule microarrays, primary screen, biochemical, small-molecule microarray, 635 nm fluorescence scan (AID 1106); conditions: DKK1 binding, higher = more signal;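 further: score merges emission near 667 nm with signal to noise over three replicate slides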
[10] = system: Inhibin beta A chain (activin A); test: INHBA (activin A) binders on microarrays, primary screen, biochemical, small-molecule microarray, 635 nm fluorescence scan (AID 1107); conditions: small-molecule microarray binding, higher = more signal;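 further: mouse activin A protein probed at 4.33 µg/mL on printed slides; score merges bound-protein fluorescence near 667 nm with spot signal-to-noise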
[11] = system: Human papillomavirus type 1a protein E7 (residues 44-93); test: HPV1a E7 fragment binders on microarrays, primary screen, biochemical, small-molecule microarray, residues 44-93, 635 nm fluorescence (AID 1108); conditions: small-molecule microarray binding, fluorescence 635 nm; higher = more signal;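 further: E7 fragment applied at 1 µg/mL in TBST for 1 h at 4 C; score combines spot fluorescence with its signal to noise ratio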
[12] = modulators of HCV replicon luciferase signal, primary screen, HCV replication inhibitor project, Huh7 cells, luciferase reporter (AID 1109); conditions: 48 h, higher = more signal;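 further: huh7 hepatoma cells harbouring a luciferase neomycin HCV replicon reporter; luciferase luminescence as measure of HCV replicon replication; test concentration not given here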
[13] = biological target: Left-right determination factor 2 (Homo sapiens) (UniProt O00292); test: LEFTY2 binders on small-molecule microarrays, primary screen, biochemical, small-molecule microarray, 635 nm fluorescence scan (AID 1110); conditions: LEFTY2 binding, higher = more signal
[14] = biological target: Calmodulin-1 (Homo sapiens) (UniProt P0DP23); test: CALM1 binders on microarrays, EGTA buffer, profiling panel, biochemical, small-molecule microarray, Cy5-labelled CALM1 (AID 1111); conditions: Cy5-CALM1 binding fluorescence, higher = more signal;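 further: labelled calmodulin applied in Tris saline Tween buffer holding calcium plus EGTA and DTT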
[15] = biological target: Calmodulin-1 (Homo sapiens) (UniProt P0DP23); test: calcium-bound CALM1 binders on microarrays, profiling panel, artefact control for SMM control-protein annotation, biochemical, small-molecule microarray, Cy5-labelled CALM1, plus calcium (AID 1112); conditions: Cy5-CALM1 binding fluorescence, higher = more signal;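 further: score merges spot fluorescence with signal to noise from triplicate slides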
[16] = small-molecule microarray binders of probe aWnt5a, primary screen, biochemical, biotinylated probe, 635/667 nm fluorescence (AID 1113); conditions: higher = more signal;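 further: score merges 667 nm fluorescence intensity with signal-to-noise per printed feature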
[17] = small-molecule microarray binders of probe aShh, primary screen, biochemical, biotinylated probe, 635/667 nm fluorescence (AID 1114); conditions: higher = more signal;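 further: probe is biotin-labelled aShh protein from a stem cell growth factor screen; measures binding of labelled protein to compounds printed on the slide; score merges feature fluorescence at 667 nm with signal-to-noise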
[18] = small-molecule microarray binders of probe aNog, primary screen, biochemical, biotinylated probe, 635/667 nm fluorescence (AID 1115); conditions: higher = more signal;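 further: probe is biotinylated aNog protein used at 0.15 µg/mL for 1 h at 4 C; z-score combines 667 nm fluorescence of each spot with its signal to noise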
[19] = biological target: Torsin-1A-interacting protein 1 (Homo sapiens) (UniProt Q5JTV8); test: LAP1 binders from COS7 cell lysate, primary screen, small-molecule microarray, 635/667 nm fluorescence (AID 1116); conditions: COS7-hLAP1 lysate binding, 635 nm fluorescence, higher = more signal
[20] = biological target: Alpha-bungarotoxin (Bungarus multicinctus) (UniProt P60615); test: alpha-bungarotoxin binders on microarray, profiling panel, artefact control for SMM control protein annotation, biochemical, small-molecule microarray, Alexa647 label, 635/667 nm fluorescence (AID 1117); conditions: alpha-BTX-A647 binding fluorescence, higher = more signal
Alpha-bungarotoxin (Bungarus multicinctus), sequence (P60615 whole entry, looked up): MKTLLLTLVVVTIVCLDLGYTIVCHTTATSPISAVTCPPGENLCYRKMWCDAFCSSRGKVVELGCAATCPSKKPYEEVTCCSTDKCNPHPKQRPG

Epidermal growth factor receptor (Homo sapiens), sequence (P00533 whole entry, looked up): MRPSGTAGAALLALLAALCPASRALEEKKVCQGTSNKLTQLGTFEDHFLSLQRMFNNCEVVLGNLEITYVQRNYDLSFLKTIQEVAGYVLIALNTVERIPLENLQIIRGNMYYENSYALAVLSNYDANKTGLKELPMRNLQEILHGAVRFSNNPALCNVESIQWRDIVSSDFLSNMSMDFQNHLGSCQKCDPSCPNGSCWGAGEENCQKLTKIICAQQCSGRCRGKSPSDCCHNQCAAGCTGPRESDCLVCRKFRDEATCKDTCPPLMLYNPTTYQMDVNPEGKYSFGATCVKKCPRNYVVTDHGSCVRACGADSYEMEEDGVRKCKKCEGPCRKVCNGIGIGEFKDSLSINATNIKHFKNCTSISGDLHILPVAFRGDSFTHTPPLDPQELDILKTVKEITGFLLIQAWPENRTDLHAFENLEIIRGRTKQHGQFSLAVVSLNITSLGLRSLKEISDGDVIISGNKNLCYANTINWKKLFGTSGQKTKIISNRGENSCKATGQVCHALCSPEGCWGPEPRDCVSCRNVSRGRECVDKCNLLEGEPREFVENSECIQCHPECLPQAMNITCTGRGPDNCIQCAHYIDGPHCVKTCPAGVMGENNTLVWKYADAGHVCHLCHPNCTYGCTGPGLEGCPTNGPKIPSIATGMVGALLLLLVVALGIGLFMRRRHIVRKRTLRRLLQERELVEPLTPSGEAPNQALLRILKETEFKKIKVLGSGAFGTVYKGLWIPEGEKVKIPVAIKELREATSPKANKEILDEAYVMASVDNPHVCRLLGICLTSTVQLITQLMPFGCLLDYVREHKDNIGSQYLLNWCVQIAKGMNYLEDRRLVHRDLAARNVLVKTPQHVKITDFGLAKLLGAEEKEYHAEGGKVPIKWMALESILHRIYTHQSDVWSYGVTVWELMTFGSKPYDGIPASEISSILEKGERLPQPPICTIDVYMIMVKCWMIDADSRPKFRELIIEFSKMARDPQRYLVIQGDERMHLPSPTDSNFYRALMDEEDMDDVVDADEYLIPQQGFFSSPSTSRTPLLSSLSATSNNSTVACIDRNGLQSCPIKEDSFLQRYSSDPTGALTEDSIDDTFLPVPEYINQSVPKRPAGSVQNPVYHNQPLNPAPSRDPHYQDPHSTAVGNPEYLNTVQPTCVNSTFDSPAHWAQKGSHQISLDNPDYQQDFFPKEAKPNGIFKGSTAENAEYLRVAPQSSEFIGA
Dickkopf-related protein 1 (Homo sapiens), sequence (O94907 whole entry, looked up): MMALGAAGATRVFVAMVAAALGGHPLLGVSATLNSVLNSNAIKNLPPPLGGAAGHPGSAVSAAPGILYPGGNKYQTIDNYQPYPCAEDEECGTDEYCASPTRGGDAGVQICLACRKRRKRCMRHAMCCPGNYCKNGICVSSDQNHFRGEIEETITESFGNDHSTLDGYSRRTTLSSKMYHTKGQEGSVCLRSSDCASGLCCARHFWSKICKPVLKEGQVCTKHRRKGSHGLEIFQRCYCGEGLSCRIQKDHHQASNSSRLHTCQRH
Follistatin-related protein 3 (Homo sapiens), sequence (O95633 whole entry, looked up): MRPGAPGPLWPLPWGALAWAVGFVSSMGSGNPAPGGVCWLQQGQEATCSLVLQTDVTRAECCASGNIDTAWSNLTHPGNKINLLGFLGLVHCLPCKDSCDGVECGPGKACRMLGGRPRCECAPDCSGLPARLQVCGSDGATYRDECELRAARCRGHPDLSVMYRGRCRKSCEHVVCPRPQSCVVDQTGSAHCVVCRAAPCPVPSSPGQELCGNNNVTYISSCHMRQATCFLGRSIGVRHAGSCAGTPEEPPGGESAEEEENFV
Left-right determination factor 2 (Homo sapiens), sequence (O00292 whole entry, looked up): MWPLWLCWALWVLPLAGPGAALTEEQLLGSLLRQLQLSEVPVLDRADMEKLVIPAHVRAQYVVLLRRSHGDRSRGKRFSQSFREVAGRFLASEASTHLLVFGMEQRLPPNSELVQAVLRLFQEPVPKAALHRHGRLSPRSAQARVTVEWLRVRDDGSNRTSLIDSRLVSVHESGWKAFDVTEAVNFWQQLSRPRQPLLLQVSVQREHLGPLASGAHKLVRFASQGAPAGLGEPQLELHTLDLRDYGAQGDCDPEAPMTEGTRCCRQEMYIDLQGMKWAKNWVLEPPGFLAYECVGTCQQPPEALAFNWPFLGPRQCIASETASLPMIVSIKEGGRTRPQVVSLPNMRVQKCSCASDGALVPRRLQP
Fibroblast growth factor 10 (Homo sapiens), sequence (O15520 whole entry, looked up): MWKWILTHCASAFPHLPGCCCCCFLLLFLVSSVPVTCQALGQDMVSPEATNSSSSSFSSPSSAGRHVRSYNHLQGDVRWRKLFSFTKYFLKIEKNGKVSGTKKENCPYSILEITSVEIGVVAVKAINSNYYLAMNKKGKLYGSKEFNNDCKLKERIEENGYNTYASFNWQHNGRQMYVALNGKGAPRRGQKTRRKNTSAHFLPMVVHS
Torsin-1A-interacting protein 1 (Homo sapiens), sequence (Q5JTV8 whole entry, looked up): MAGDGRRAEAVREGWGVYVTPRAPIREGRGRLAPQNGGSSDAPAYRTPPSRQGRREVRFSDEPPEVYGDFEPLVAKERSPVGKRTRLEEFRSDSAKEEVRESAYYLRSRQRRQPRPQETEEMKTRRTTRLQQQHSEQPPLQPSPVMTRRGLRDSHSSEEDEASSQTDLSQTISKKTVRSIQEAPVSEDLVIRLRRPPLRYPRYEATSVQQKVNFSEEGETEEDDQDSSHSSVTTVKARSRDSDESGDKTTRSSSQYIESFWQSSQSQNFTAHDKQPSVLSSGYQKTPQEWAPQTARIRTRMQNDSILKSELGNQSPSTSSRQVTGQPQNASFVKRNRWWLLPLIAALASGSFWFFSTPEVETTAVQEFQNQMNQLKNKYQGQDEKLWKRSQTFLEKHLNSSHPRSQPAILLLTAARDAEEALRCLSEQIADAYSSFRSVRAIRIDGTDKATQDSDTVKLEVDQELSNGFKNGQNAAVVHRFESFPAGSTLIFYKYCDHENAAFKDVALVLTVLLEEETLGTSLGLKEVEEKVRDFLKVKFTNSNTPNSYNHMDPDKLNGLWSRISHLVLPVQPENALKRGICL

Row | SMILES | composite z-score [1] | composite z-score [2] | composite z-score [3] | z-score [4] | composite z-score [5] | composite z-score [6] | composite z-score [7] | composite z-score [8] | composite z-score [9] | composite z-score [10] | composite z-score [11] | z-score [12] | composite z-score [13] | composite z-score [14] | composite z-score [15] | composite z-score [16] | composite z-score [17] | composite z-score [18] | composite z-score [19] | composite z-score [20]
1 | O=C1O[C@H](c2ccccc2)[C@H](c2ccccc2)N2[C@H]1[C@@H](C(=O)NC[C@H](O)c1ccccc1)[C@]1(C(=O)Nc3ccc(C#CC4=CCCCC4)cc31)[C@H]2c1ccc(OCCO)cc1 | 1.06 | 0.607 | 0.469 | -1.33 (inactive) | 0.313 | 1.27 | 0.386 | 0.968 | 0.703 | 1.05 | 0.567 | -1.91 | 0.377 | 0.977 | 0.385 | -0.0519 | 0.0711 | 0.0884 | 0.6 | 1.38
2 | CC(=O)NCCCC[C@@H]1NC(=O)[C@@H]2C[C@H](C(=O)NCc3ccc(F)cc3)[C@H](c3cccc(OCCO)c3)N2C1=O | 1.02 | 0.0839 | 0.0979 | 0.281 (inactive) | 0.0733 | -0.895 | -0.148 | -0.488 | -0.047 | 0.101 | 0.843 | -0.0901 | -0.0566 | -0.286 | 0.0377 | -0.0836 | 0.0469 | -0.183 | 0.436 | -0.86
3 | O=C1O[C@@H](c2ccccc2)[C@@H](c2ccccc2)N2[C@@H](c3ccc(OCCO)cc3)[C@]3(C(=O)Nc4ccc(C#CCCO)cc43)[C@@H](C(=O)N3CCN(c4ncccn4)CC3)[C@H]12 | 1.13 | 0.0868 | 0.319 | 0.952 (inactive) | 1.19 | 0.935 | 0.16 | 1.07 | 0.116 | 0.666 | 1.44 | -0.347 | 0.669 | 0.732 | 0.073 | 0.0115 | 0.151 | -0.601 | 0.842 | 1.75
4 | [N-]=[N+]=NCc1ccccc1C[C@]1(C(=O)N2CCCCC2)N=C(c2ccc(OCCCO)cc2)O[C@H]1c1ccccc1CN=[N+]=[N-] | 0.751 | 0.518 | 0.885 | 0.324 (inactive) | 0.924 | 0.65 | -0.107 | 0.556 | -0.531 | 0.212 | 1.41 | -2.73 | -0.406 | 1.67 | 0.855 | 0.0375 | 0.503 | 1.25 | 1.95 | 1.11
5 | COC(=O)C[C@H]1O[C@]2(C(=O)N(C)c3ccccc32)[C@@H](C)[C@@H]1[Si](C)(C)c1ccc(OC)cc1 | 0.377 | -0.198 | -0.514 | -1.78 (inactive) | 1.29 | 0.637 | 0.309 | 0.558 | 0.344 | -0.27 | 0.353 | -2 | 1.02 | 0.0348 | -0.327 | 0.0502 | -0.271 | -0.141 | 0.335 | 0.449
